# Results published in the supplement of paper PMC11732987, “Enantioselective OTUD7B fragment discovery through chemoproteomics screening and high-throughput optimisation” (Communications Chemistry, 2025).
# Unmarked numbers belong to inactive results.
# What was measured:
# Test in all cases: log2 ratio of Biotin-Ahx-Ub-VS probe labelling (fragment/DMSO); higher = less target engagement (more negative = stronger competition), active = hit call of the paper (q ≤ 0.05, log2 ratio ≤ -1)
# Conditions in all cases: compound concentration: 200 uM; treatment time: 3 h
# [1] = target: USP16 (UniProt Q9Y5T5)
# USP16, sequence (Q9Y5T5 whole entry, looked up, the tested form may be a part): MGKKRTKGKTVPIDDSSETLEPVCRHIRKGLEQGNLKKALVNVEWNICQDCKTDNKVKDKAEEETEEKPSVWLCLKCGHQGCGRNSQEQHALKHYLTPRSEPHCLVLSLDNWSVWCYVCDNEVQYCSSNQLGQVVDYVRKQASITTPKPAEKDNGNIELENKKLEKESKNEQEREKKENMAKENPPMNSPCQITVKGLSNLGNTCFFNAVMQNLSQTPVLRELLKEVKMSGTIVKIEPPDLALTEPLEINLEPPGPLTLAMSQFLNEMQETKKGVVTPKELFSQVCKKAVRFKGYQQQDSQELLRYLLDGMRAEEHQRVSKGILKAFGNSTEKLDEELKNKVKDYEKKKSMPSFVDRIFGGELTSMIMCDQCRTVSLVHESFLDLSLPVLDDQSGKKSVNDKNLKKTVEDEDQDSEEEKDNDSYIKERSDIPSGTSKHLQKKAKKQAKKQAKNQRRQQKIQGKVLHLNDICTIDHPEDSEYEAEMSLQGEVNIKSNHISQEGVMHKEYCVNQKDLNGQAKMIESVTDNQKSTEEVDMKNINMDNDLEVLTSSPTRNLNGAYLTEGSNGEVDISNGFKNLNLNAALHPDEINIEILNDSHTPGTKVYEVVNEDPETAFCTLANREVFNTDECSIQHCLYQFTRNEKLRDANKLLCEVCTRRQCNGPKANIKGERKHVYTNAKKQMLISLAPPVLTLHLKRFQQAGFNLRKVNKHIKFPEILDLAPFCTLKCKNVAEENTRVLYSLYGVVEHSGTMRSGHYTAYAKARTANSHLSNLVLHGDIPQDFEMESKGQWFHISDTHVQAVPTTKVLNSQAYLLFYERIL
# How it was run: (§1)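 HEK293T lysate, 495 µg per sample in Tris/CHAPS/IGEPAL buffer with protease inhibitors, was treated in triplicate with fragment at 200 µM or vehicle for 3 h and then with Biotin-Ahx-Ub-VS at 0.5 µM final for 1 h. Labelled DUBs were NeutrAvidin-enriched, digested with LysC and trypsin, and run by diaPASEF LC-MS/MS. Spectronaut label-free quantities were global-median-normalised, and values are average log2 fragment/vehicle ratios by unpaired t-test on proteins with ≥2 unique peptides.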
# [2] = target: T1, USP19 (UniProt O94966)
# T1 sequence (whole entry): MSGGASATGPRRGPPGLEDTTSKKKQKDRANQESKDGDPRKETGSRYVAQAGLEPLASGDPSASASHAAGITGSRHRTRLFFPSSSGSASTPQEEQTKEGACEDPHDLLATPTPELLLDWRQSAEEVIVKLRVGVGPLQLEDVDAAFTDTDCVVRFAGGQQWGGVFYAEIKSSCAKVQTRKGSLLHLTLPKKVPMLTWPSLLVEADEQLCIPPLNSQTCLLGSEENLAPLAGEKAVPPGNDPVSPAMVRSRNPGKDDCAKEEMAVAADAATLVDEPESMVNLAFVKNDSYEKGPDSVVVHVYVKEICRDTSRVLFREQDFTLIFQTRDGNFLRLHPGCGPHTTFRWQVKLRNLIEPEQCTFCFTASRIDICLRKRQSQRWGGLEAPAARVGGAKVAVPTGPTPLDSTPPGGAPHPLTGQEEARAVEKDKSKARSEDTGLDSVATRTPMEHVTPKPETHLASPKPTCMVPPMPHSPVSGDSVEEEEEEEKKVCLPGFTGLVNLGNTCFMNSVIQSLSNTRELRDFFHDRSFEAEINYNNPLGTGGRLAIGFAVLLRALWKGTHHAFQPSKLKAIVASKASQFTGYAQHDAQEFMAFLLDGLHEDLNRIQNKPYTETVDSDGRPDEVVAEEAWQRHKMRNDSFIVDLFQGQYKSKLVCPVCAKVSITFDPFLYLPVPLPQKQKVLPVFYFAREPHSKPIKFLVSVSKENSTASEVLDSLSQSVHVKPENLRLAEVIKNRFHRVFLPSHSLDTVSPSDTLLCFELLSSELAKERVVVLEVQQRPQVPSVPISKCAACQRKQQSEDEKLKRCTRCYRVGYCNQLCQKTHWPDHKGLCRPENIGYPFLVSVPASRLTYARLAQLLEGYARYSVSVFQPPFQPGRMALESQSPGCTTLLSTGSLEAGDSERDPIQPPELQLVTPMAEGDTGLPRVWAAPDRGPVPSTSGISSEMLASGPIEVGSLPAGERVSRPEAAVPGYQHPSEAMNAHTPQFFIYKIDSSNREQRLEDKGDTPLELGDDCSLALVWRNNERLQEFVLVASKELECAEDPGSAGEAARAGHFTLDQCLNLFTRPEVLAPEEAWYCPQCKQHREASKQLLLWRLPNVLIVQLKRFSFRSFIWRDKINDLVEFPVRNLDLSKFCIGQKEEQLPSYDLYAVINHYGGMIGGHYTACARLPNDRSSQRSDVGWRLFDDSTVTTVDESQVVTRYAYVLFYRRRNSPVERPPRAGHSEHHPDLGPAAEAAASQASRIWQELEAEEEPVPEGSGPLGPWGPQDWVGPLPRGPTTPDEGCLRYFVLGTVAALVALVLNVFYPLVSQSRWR
# How it was run: as §1
# [3] = target: USP24 (UniProt Q9UPU5)
# USP24, sequence (Q9UPU5 whole entry): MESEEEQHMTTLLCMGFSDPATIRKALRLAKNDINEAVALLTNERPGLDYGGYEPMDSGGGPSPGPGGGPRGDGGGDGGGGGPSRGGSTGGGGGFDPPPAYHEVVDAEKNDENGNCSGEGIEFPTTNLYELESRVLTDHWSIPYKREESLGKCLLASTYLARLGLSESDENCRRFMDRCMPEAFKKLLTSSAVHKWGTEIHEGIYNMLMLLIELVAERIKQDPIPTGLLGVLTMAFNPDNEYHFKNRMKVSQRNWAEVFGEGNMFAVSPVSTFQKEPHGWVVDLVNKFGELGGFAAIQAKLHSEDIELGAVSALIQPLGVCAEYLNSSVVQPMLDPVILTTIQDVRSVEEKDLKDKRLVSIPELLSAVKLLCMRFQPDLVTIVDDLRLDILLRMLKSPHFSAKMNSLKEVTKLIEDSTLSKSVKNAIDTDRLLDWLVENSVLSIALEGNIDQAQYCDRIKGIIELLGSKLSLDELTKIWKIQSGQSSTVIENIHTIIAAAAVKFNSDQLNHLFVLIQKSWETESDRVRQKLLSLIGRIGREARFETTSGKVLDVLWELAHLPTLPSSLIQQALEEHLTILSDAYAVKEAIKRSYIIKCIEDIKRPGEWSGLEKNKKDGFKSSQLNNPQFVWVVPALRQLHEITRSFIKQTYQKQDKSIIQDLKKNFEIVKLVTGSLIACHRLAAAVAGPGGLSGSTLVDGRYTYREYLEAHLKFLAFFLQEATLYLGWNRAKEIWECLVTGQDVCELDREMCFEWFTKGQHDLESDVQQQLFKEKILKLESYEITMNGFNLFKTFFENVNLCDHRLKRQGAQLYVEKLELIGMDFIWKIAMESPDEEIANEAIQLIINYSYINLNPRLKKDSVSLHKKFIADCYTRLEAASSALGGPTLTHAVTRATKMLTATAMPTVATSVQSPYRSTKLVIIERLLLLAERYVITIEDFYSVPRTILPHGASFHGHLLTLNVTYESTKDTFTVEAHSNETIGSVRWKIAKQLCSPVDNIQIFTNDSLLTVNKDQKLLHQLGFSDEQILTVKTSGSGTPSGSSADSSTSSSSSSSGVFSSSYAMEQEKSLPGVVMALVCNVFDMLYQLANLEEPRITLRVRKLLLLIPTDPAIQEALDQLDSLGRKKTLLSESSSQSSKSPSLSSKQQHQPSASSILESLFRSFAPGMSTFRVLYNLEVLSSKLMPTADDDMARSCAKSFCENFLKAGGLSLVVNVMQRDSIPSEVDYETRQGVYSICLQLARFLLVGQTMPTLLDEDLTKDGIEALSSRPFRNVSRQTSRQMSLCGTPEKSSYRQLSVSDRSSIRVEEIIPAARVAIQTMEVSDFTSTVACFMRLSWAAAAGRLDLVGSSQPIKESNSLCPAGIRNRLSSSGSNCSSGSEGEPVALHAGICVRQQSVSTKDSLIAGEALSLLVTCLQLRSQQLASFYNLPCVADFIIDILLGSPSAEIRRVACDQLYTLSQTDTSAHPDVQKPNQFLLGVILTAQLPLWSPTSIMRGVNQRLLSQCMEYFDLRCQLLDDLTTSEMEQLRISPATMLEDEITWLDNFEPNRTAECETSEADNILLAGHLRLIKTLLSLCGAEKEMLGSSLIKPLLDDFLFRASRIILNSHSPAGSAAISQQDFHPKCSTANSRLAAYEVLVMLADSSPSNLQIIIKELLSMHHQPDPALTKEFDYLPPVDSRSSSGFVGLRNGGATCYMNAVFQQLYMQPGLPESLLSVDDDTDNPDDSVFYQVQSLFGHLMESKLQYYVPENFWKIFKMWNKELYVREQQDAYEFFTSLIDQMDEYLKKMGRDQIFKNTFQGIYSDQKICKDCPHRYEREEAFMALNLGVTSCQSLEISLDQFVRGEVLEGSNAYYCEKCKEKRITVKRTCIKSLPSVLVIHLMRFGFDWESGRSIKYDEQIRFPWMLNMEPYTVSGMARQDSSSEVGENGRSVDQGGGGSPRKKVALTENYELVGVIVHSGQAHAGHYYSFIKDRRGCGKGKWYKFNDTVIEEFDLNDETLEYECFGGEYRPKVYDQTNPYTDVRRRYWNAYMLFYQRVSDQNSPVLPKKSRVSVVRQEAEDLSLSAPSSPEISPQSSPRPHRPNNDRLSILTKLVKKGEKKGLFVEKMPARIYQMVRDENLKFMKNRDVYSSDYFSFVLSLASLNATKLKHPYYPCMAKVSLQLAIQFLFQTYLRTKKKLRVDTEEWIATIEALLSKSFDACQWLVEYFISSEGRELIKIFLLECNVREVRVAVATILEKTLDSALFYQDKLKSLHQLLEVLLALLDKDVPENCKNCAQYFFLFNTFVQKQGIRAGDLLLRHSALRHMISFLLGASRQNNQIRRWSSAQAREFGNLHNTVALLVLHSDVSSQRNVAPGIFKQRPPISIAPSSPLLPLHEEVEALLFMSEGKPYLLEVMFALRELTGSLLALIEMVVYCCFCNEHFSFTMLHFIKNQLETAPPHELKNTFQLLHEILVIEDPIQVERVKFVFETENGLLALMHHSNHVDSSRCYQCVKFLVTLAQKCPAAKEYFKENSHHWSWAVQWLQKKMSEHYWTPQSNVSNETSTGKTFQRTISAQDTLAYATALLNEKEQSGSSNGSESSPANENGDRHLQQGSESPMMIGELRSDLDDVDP
# How it was run: as §1
# [4] = target: T2, USP25 (UniProt Q9UHP3)
# T2 sequence (whole entry): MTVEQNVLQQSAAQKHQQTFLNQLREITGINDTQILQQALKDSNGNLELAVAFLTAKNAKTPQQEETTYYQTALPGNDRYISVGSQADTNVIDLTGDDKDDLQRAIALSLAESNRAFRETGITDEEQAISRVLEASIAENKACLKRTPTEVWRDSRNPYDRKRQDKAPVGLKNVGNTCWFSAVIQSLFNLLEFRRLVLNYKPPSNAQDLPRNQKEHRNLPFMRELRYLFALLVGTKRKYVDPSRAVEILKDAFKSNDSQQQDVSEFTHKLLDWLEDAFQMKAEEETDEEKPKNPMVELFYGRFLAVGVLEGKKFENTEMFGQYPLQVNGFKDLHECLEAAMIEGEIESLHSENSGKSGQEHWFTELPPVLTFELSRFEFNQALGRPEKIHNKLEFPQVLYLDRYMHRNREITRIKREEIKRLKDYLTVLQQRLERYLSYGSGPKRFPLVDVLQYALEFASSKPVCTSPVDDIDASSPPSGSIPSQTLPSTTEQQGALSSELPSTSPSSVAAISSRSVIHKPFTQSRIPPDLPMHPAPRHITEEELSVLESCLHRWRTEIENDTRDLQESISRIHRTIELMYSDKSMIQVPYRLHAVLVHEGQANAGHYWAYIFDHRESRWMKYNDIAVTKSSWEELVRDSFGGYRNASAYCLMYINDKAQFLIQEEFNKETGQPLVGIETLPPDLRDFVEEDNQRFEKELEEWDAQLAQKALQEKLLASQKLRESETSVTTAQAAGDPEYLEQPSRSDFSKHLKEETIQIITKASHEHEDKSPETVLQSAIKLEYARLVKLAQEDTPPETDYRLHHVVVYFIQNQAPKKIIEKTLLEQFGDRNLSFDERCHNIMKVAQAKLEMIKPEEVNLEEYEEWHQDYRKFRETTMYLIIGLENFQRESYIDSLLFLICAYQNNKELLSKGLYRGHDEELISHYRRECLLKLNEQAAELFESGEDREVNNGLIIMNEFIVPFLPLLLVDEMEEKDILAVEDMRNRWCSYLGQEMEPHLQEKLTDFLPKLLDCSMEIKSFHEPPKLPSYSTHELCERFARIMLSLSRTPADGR
# How it was run: as §1
# [5] = target: T3, USP28 (UniProt Q96RU2)
# T3 sequence (whole entry): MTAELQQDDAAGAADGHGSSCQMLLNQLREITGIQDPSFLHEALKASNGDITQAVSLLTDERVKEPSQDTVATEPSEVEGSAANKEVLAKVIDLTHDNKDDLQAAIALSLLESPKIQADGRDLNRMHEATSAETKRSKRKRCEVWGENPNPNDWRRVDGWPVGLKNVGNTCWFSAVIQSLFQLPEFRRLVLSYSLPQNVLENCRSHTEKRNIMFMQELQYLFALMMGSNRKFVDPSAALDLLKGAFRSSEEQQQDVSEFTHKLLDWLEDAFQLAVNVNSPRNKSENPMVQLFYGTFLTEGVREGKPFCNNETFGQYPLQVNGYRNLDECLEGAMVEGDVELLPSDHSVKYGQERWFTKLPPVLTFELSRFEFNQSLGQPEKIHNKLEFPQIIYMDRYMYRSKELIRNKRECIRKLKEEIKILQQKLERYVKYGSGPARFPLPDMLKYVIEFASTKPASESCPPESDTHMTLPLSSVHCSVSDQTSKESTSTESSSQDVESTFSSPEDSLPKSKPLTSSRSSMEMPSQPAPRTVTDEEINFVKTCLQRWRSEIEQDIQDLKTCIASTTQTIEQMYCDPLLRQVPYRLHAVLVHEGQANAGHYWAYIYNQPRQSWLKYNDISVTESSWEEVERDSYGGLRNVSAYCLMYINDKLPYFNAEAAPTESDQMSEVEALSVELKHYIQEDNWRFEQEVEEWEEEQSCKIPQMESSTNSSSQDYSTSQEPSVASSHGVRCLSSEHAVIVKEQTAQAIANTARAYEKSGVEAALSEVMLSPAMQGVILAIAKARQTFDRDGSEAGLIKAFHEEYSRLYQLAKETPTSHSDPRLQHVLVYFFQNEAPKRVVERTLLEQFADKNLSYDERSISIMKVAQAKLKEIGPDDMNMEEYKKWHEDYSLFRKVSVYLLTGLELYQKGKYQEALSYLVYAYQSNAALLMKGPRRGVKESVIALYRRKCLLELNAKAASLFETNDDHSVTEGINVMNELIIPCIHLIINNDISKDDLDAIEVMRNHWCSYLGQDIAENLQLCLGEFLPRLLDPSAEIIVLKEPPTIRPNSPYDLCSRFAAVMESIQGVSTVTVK
# How it was run: as §1
compound,measurement,setting,value
COc1cc(Cl)c(C)cc1NC(=O)CCl,log2 ratio of Biotin-Ahx-Ub-VS probe labelling,[1],-0.634
same,log2 ratio of Biotin-Ahx-Ub-VS probe labelling,[2],-0.357
same,log2 ratio of Biotin-Ahx-Ub-VS probe labelling,[3],-1.3 (active)
same,log2 ratio of Biotin-Ahx-Ub-VS probe labelling,[4],-0.839
same,log2 ratio of Biotin-Ahx-Ub-VS probe labelling,[5],-0.742
